Compound activity deposited in PubChem by National Center for Advancing Translational Sciences (NCATS).
This is a sample that favours compounds with a hit; in the whole collection about 17% have one here.
TGFb SMAD3 inh – blocks TGF-b signaling. HepG2 CAGA-GFP TGF-b/SMAD3 reporter, GFP fluorescence, 18 h; TGF-beta stimulated, 500 pg/mL final. Potency, µM (highest dose often 46.1 µM), without a hit: at the highest dose activity, negative = inhibition, hits mostly inhibitors. hit rate 1.2% among 410,000. AID 588855; note: % is set by controls: 0 for no effect and ±100 for the full control effect; nearly all actives have a fitted effect of over 65% in size
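Inhibition of TGF-beta-driven CAGA-GFP reporter expression in HEPG2 cells is measured by cellular GFP fluorescence after 18 h stimulation with 500 pg/mL recombinant TGF-beta in 1% FBS medium at 37 degrees C.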
DT40 TDP1 no CPT – qHTS for Inhibitors of human tyrosyl-DNA phosphodiesterase 1 (TDP1): qHTS in cells in absence of CPT | hit rate 15% among 420,000 | AID 686978, 2013 | Potency, µM (top dose mostly 46.2 µM), for inactives: top-dose activity change, negative = growth inhibition, actives largely listed as inhibitors | DT40 Tdp1-/- hTDP1 cells, no CPT, ATP luminescence, 48 h; note: % is set by controls: 0 for no effect and ±100 for the full control effect; nearly all actives have a fitted effect of over 55% in size
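Compound effects on proliferation are scored in DT40 Tdp1-/-;hTDP1 cells in the absence of CPT. ATP levels (CellTiter-Glo luminescence) are recorded after a ≥48 hr, 37 °C incubation.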
S2 tox – viability counter-screen for ATXN expression inhibitors; S2 cells (HEK-293 line with an ATXN2-luciferase reporter) viability, CellTiter-Fluor protease fluorescence, 24 h; Potency, µM (titrated, usually from 56.7 µM), usual class: cytotoxic; hit rate 0.49% among 400,000; note: nearly all actives have a fitted effect of over 40% in size
DT40 TDP1 CPT – DT40-hTDP1 cell growth loss with CPT; chicken DT40 Tdp1-/-;hTDP1 cells + 20 nM CPT, ATP luminescence, 48 h; Potency, µM (doses to about 46.2 µM), for the others: top-dose activity change, negative = growth inhibition, actives largely listed as inhibitors; hit rate 12% among 420,000; AID 686979; note: % is set by controls: 0 for no effect and ±100 for the full control effect; nearly all actives have a fitted effect of over 55% in size
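Chicken DT40 Tdp1-/- cells stably complemented with human TDP1 were seeded at 400 cells/well in medium containing 20 nM camptothecin, exposed to pin-transferred compounds, and grown at 37 °C for at least 48 hr. Viability was read as ATP luminescence.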
HepG2 viability – HepG2 cytotoxicity, counter-screen for TGF-b inhibitors. HepG2 CAGA-GFP viability, ATP luminescence, 18 h. hit rate 0.76% among 410,000. Potency, µM (doses to about 46.1 µM), for the others: at the highest dose activity change, negative = cytotoxicity, most hits filed as cytotoxic
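CellTiter-Glo luminescence gave cytotoxicity after 18 hours at 37 degrees C. The cells were HepG2 CAGA-GFP in 1% FBS DMEM, stimulated with 500 pg/mL TGF-beta after compound addition. %Activity was normalised to no-cell wells (complete cell-killing) and DMSO (no toxicity), and curves were fitted and classified.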
ATXN2 expr inh – inhibitors of ATXN2 expression. HEK-293 ATXN2-luciferase reporter, luminescence, 24 h. Potency, µM (series often up to 57 µM), for the others: at the highest dose activity change, negative = inhibition, actives largely listed as inhibitors. hit rate 0.72% among 360,000. AID 1745845; note: % is set by controls: 0 for no effect and ±100 for the full control effect; nearly all actives have a fitted effect of over 55% in size
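qHTS (up to 57 uM final) was run with 24 h compound exposure of reporter cells at 37 °C. Each well was multiplexed: SteadyGlo luminescence measured ATXN2-luciferase expression after a fluorogenic Gly-Phe-AFC viability readout (25 uM final).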
Numbers without * were called inactive; i = inactive; ? = inconclusive; . = no result shown. Calls come from the whole dose curve; as a rule, active = well fitted curve in the direction sought with a large enough effect; inconclusive = small, poorly fitted or top-dose-only effect, or another doubt; inactive = no such curve, though single readings can be large; an effect the other way counts as inactive or inconclusive. Potency is the fitted concentration of half-maximal effect.

SMILES	TGFb SMAD3 inh	DT40 TDP1 no CPT	S2 tox	DT40 TDP1 CPT	HepG2 viability	ATXN2 expr inh
CC1=C(c2ccc(C)cc2)S(=O)(=O)N(Cc2ccc(C(=O)Nc3ccc(F)cc3C)cc2)C1=O	0%	5.2µM*	i	5.8µM*	2%	-22%
COc1cc(NC(=O)CSc2ccc3c(c2)OCCO3)cc(OC)c1OC	-3%	21µM*	i	21µM*	6%	-6%
Cc1ccc(CN=c2c([N+](=O)[O-])nn(-c3ccc4c(c3)OCCO4)n2O)cc1	?	23µM*	i	?	-11%	10%
O=C(CSc1nc2ccccc2o1)N1N=C(c2cccs2)CC1c1ccc(F)cc1 (stereo not given)	-12%	?	i	?	9%	-14%
COc1cccc(C(O)c2nc(-c3ccc(F)c(Cl)c3)cs2)c1 (stereo not given)	?	?	i	16µM*	-52%	-8%
Cc1ccc(OCCOCCn2ccnc2)c(Br)c1	13%	23µM*	i	-26%	-1%	14%
Cc1cccc(NC(=O)Nc2nnc(N(C)Cc3ccccc3)s2)c1	-24%	?	.	15µM*	-16%	.
CCOC(=O)c1c(C)[nH]c(CCC(=O)Nc2cc(C)cc(C)c2)c1C	-31%	23µM*	.	?	-17%	.
COc1ccccc1-n1ncc2c(=O)[nH]c(SCC(=O)Nc3cccc(F)c3)nc21	-6%	-25%	.	-5%	8%	.
COc1ccc(-c2cc(C(=O)Nc3c(C)nn(Cc4ccc(Cl)cc4)c3C)no2)cc1	1%	?	?	-30%	-18%	-28%
COc1ccc(-c2cnc3c(NC=O)cc(-c4ccc(S(C)(=O)=O)cc4)cn23)cc1OC	-18%	2.9µM*	i	2.9µM*	-20%	-22%
NS(=O)(=O)c1ccc(CCNC(=O)c2cccc([N+](=O)[O-])c2)cc1	11%	-1%	i	-29%	0%	-8%
COCCCn1c(=O)c2sccc2n(Cc2ccc(C)cc2)c1=O	1%	-19%	i	?	13µM*	-33%
CCC(=O)N1CCC1(C)C(=O)Nc1ccc(Cl)c(Cl)c1 (stereo not given)	5%	?	i	-27%	-9%	5%
Cc1cc(C)nc(NC(=S)NC(=O)c2ccccc2F)n1	15%	-23%	i	18%	25%	-24%
Cc1nc2ccccn2c1C(=O)N/N=C/c1cc(C)n(-c2ccc(Cl)cc2)c1C	-11%	15µM*	i	16µM*	-21%	-13%
COc1ccccc1N1CCN(S(=O)(=O)CCNC(=O)c2ccco2)CC1	0%	-1%	i	3%	-10%	.
CN(C)N=C1c2cc(S(=O)(=O)N3CCOCC3)ccc2-c2ccc(S(=O)(=O)N3CCOCC3)cc21	-7%	21µM*	i	?	-2%	-2%
Cc1cc(C)cc(OCc2nnc(SCC(=O)N3CCCCC3)o2)c1	-12%	0%	i	12%	-7%	-5%
CCN(c1ccc(C(=O)CN2C(=O)NC3(CCOc4ccccc43)C2=O)cc1)S(C)(=O)=O (stereo not given)	1%	?	i	?	0%	-11%
CCc1cccc(C)c1NC(=S)NCc1cccn1C	-10%	?	i	21µM*	4%	-3%
Cc1cc(C)cc(-n2c3ccc(NC(=O)Cc4cccc5ccccc45)cc3c(=O)n2C)c1	?	3.3µM*	0.56µM*	5.8µM*	-11%	-27%
COc1cc(OC)cc(-c2oc(=O)c3cc(OC)c(OC)cc3c2/C=C/c2ccc(F)cc2)c1	15%	?	i	?	3%	5%
N#CCSc1ncnc2sc3c(c12)CCC3	21%	-19%	i	-7%	-4%	37%
COc1cc(C2Nc3ccc4ccccc4c3C3=C2C(=O)CC(C)(C)C3)ccc1OC(C)C(=O)O (stereo not given)	0%	26%	i	-22%	6%	1%
SMILES	TGFb SMAD3 inh	DT40 TDP1 no CPT	S2 tox	DT40 TDP1 CPT	HepG2 viability	ATXN2 expr inh
O=C(c1nn2c(C(F)(F)F)cc(-c3ccccc3)nc2c1Cl)N1CCN2CCCC2C1 (stereo not given)	-18%	?	i	21µM*	-17%	-30%
O=C(COc1ccccc1)Nc1cccc(-c2cn3cccnc3n2)c1	7%	?	i	21µM*	3%	5%
COc1ccc(-n2nc3c(N4CCC(C(=O)NCCc5ccccc5)CC4)nnc(C)c3c2C)cc1	-18%	?	i	?	10%	-11%
Cc1cccc(Nc2nc(Nc3cccc(C)c3)nc(N3CCOCC3)n2)c1	?	9.2µM*	.	15µM*	-32%	.
COc1ccc(-c2csc(C(O)c3ccc(F)c(OC)c3)n2)cn1 (stereo not given)	17%	23µM*	?	16µM*	-15%	?
O=C1NC[C@@H](CCCCN2C[C@H](Cc3ccc(O)cc3)N(CCc3ccc(O)cc3)C(=O)C2=O)N(CC2CCCCC2)C1=O	.	?	i	0%	.	-2%
OCCCCNCc1ccc(OCc2ccc(Cl)cc2Cl)cc1	?	23µM*	25µM*	21µM*	10µM*	25µM*
CCOC(=O)C1CCN(C(=O)c2ccc(C)c(NC(=O)c3nsc4ccccc34)c2)CC1	19%	23µM*	?	?	13%	-10%
CC(=O)NCC(=O)N1CCCC(C(=O)c2ccc(-c3ccccc3)c(F)c2)C1 (stereo not given)	-19%	-22%	i	5%	-12%	-3%
CCC(C(=O)NCCc1ccc(OC)c(OC)c1OC)n1nc(C)c2sc3ccccc3c2c1=O (stereo not given)	-26%	12µM*	.	9.2µM*	-14%	.
CCc1ccc(CNC(=O)CCn2c(=O)c3cccn3c3ccc(F)cc32)cc1	-13%	?	.	?	0%	.
CC1=C(c2ccc(F)cc2)S(=O)(=O)N=C1N1CCC(C(=O)NCCc2cccc(C)c2)CC1	-10%	?	i	?	-5%	0%
OC(c1cc(F)cc(Cl)c1)c1ncc(-c2ccc(Cl)cc2)[nH]1 (stereo not given)	?	?	?	18µM*	-70%	-24%
CCCN(C(=O)Cn1nc(Cc2ccncc2)c2ccccc2c1=O)c1ccccc1C	?	?	.	?	-32%	.
Cc1nc2cc(NC(=O)c3ccc(S(=O)(=O)N(C)c4ccccc4)cc3)ccc2o1	?	16µM*	?	?	0%	?
